Assay outcomes as filed in PubChem BioAssay.
In the library only some 8% were active in any assay of this set; here they are far more common.
TSHR antagonist: antagonists of human thyroid stimulating hormone receptor; P16473; TSHR-expressing cells, TSH-stimulated cAMP HTRF, 2 h; stronger effect = lower value; activity change, negative = inhibition, % at 11.5 µM; hit rate 0.2% among 330,000; AID 504810;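 active = activity change below a set negative limit, meaning inhibition stronger than a set level, cut at about -70% in these data; inconclusive = activity change between two set negative limits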
Target sequence (P16473 whole entry, looked up): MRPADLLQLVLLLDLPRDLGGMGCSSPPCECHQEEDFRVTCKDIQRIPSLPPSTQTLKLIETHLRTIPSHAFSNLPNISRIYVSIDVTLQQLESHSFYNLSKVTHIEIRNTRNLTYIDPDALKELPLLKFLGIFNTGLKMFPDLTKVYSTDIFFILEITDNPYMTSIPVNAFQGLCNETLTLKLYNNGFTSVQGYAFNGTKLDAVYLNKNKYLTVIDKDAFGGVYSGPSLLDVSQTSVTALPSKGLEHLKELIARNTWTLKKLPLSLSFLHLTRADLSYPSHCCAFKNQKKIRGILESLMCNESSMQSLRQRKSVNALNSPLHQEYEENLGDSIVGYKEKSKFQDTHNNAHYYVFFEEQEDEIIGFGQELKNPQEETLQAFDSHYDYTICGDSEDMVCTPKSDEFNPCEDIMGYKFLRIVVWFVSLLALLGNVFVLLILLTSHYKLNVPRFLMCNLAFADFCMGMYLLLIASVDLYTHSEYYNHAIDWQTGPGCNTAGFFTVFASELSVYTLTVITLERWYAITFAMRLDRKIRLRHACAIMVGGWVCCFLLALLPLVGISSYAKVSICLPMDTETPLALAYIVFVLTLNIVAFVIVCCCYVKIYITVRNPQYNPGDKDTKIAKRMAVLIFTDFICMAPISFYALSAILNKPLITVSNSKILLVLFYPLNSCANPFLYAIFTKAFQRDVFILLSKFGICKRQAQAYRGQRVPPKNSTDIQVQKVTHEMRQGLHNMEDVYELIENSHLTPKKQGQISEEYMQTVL
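TSHR-expressing cells, 200/well, pre-treated with compound, then stimulated with EC80 TSH (4nM final) for 2 hours at 37 deg C. cAMP measured by competitive HTRF: anti-cAMP cryptate antibody in lysis buffer plus cAMP-d2, read after 30 minutes at room temperature.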
VP16 counter: Gal4-VP16 reporter inhibition counter-screen. Drosophila S2 Gal4-VP16 UAS-luciferase, luminescence, 20 h. Potency, µM (doses to about 53.6 µM), without a hit: top-dose activity, negative = inhibition, most hits filed as inhibitors. hit rate 3.5% among 310,000;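 also: Gal4-VP16 expression switched on by copper sulfate through the metallothionein promoter; potency is read from the fitted curve at half-maximal effect; nearly all actives have a fitted effect of over 50% in size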
RORgamma inh: ROR gamma (mouse) transcription inhibition. P51450. Drosophila S2 Gal4-RORgamma UAS-luciferase reporter, 20 h. Potency, µM (highest dose often 53.6 µM), for the others: at the top dose activity change, negative = inhibition, hits mostly inhibitors. hit rate 5.4% among 310,000; also: potency is read from the fitted curve at half-maximal effect; nearly all actives have a fitted effect of over 60% in size
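A Gal4/UAS one-hybrid system in insect cells: metallothionein-promoter Gal4–ROR gamma fusion plus Photinus luciferase reporter. Copper sulfate 700 uM final, 20 hr ambient incubation, luminescent detection after 10 min with reagent.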
FBPA coupling cs: counter-screen for Giardia aldolase inhibitors: coupling enzyme system; coupling enzyme system counterscreen, AmpLite Red fluorescence; activity change, negative = inhibition, % at 58.2 µM, hits read low; hit rate 0.67% among 290,000; AID 2472; in the data active = activity change below about -30%
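Final compound at 57.5 uM, incubated 10 min at RT with coupling enzyme reagent (glyceraldehyde-3-phosphate), then 20 min with substrate and AmpLite Red detection. Fluorescence read at 525/598 nm; tests interference with the coupling assay, not aldolase inhibition.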
ELG1 DNA repair: inhibitors of ELG1-dependent DNA repair in HEK293T cells; Potency, µM (titrated, usually from 46.1 µM), without a hit: at the top dose activity change, negative = inhibition, hits mostly inhibitors; HEK293T ELG1-luciferase reporter, luminescence, 16 h; DNA damage induced by 5-fluorouridine; hit rate 2.3% among 330,000; also: potency is read from the fitted curve at half-maximal effect; nearly all actives have a fitted effect of over 55% in size
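Overnight (16 hr) co-exposure of 2,000 cells/well to 5-fluorouridine and compound at 37 °C preceded detection. Luciferase was quantified via ONE-Glo luminescence; loss of signal denotes inhibition.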
An asterisk follows results filed as active; u = inconclusive; x = no result given; [ ] = another dose, or the depositor's remark. Unless noted, calls follow the shape of the dose curve; as a rule, active = well fitted curve in the direction sought with a large enough effect; inconclusive = small, poorly fitted or top-dose-only effect, or another doubt; inactive = no such curve, though single readings can be large; an effect the other way counts as inactive or inconclusive. % is scaled to controls: 0 for no effect and ±100 for the full control effect.

SMILES	TSHR antagonist	VP16 counter	RORgamma inh	FBPA coupling cs	ELG1 DNA repair
Cc1ccc(Cl)cc1N1CCN(C(=O)C(C)n2ncn3cccc3c2=O)CC1 (stereo unspecified)	-19.2	-1.5%	25.1%	0.1	-19.3%
Cc1c(Cl)cccc1NC(CC(=O)c1ccccc1)C(=O)OCC(=O)c1cccs1 (stereo unspecified)	3.5	7.94µM*	11.2µM*	-2.8	5.5%
Cc1ccc(C2=Nc3ccccc3N=C(C(Cl)Cl)C2)cc1	16.6	u	11.2µM*	-9.3	u
CC(C)n1c(=S)[nH]c2scc(-c3cccs3)c2c1=O	14.9	-11.5%	u	0.6	u
C=CCn1c(C)cc(C(=O)CSc2nc3ccccc3c(=O)[nH]2)c1C	-30.6	u	-15.8%	-0.5	u
Cc1[nH][nH]c(=O)c1C(c1c(C)[nH][nH]c1=O)c1cn(Cc2cccc3ccccc23)c2ccccc12	-0.5	-5.6%	-27.1%	-50.9*	-16.2%
O=C(CCC(=O)Nc1ccccc1Cl)N/N=C/c1ccccc1	-7.5	7.8%	23.6%	-47.0*	12.9%
CC1=CC23C(=O)C(C=C(CO)[C@@H](O)[C@]2(O)[C@H]1O)[C@H]1[C@@H](C[C@H]3C)C1(C)C (stereo partly specified)	x	-3.9%	4.9%	0.4	x
C=CCC[C@H](Cc1ccc(F)cc1)C(=O)OC[C@H](Cc1c[nH]c2ccccc12)NC(=O)[C@H](CC=C)CC(=O)N(CCO)Cc1ccccc1	-3.7	x	x	x	20.6µM*
CCNC(=S)/N=C(\N)Nc1nc(C)c2cc(C)ccc2n1	1.6	-1.7%	-2.5%	-9.3	u
O=c1c2ccccc2nc2n1CCO2	7.7	1.3%	0.9%	4.9	3.2%
O=c1c2ccccc2sn1-c1nccs1	-25.0	u	8.91µM*	0.5	1.3%
O=C(NCc1cccnc1)c1ccc(-c2ccc(Cl)cc2)o1	-4.9	-11.8%	u	-0.7	-2.5%
COc1ccc(C(=O)NCCn2ccc3ccccc32)c(OC)c1	1.7	u	10µM*	-7.0	u
COc1ccc(NC(=O)CN(C)C(=O)c2ccc(OCc3ccccc3)c(OC)c2)cc1	6.7	x	x	x	-7.7%
C=CCn1c(=S)[nH]c2scc(-c3ccc(C)o3)c2c1=O	-8.6	1.26µM*	0.282µM*	4.6	u
O=C(NCc1ccc(Cl)cc1)C(=O)NCC(c1cccnc1)N1CCN(c2ccc(F)cc2)CC1 (stereo unspecified)	-21.3	u	u	0.9	11.6µM*
COc1ccc(C)cc1S(=O)(=O)N(CC(=O)Nc1ccc2c(c1)OCCO2)Cc1ccccc1	7.0	3.0%	7.6%	1.5	18.4µM*
Clc1ccc(/C=N/Nc2nc(Cl)nc3ccccc23)cc1	-11.5	u	-21.8%	-0.3	u
N#Cc1ccccc1OCC(=O)OCCCOC(=O)COc1ccccc1C#N	-0.2	-2.4%	14.8%	x	u
COc1ccc(OC)c(C2=Nn3c(nnc3-c3ccccc3O)SC2)c1	x	u	u	-4.0	x
O=[N+]([O-])c1ccc(N=Nc2c(Cl)cc(O)cc2Cl)cc1	-91.5*	5.01µM*	u	-0.3	u
O=C(Nc1nc2ccc(F)cc2s1)C1=COCCO1	-2.8	x	x	x	u
Cc1cccc(NC(=S)NC(=O)CC2CC(C)(C)OC2=O)c1 (stereo unspecified)	-18.7	-18.4%	11.2µM*	-0.5	-4.1%
COc1ccccc1-n1c(-c2ccccc2)n[nH]c1=S	6.4	u	7.08µM*	0.9	1.6%
SMILES	TSHR antagonist	VP16 counter	RORgamma inh	FBPA coupling cs	ELG1 DNA repair
O=c1c2cn[nH]c2[nH]c(=S)n1-c1ccccc1Cl	-3.7	-0.6%	10µM*	-0.7	18.4%
COc1ccc(C(=O)OCC(=O)NCCc2ccc(F)cc2)cc1S(=O)(=O)N1CCOCC1	2.1	x	x	x	u
CC1CN(CN2C(=O)c3ccccc3C2=O)CC(C)O1 (stereo unspecified)	11.7	12.6µM*	37.3%	0.0	18.8%
Fc1ccc(CN2CCN(c3ncnc4scc(-c5ccc(F)cc5)c34)CC2)cc1	0.1	0.2%	1.2%	-3.7	20.6µM*
COc1ccccc1C(=O)NCC(=O)NC(C)CCc1ccccc1 (stereo unspecified)	-9.4	14.1µM*	6.31µM*	x	1.0%
CC(c1ccccc1)n1cc(C(=O)NCc2ccncc2)nn1 (stereo unspecified)	2.4	-9.8%	-8.0%	2.1	6.8%
Cc1ccnc(Nc2nc(-c3ccc(O)c(O)c3)cs2)c1	-22.8	5.62µM*	11.2µM*	-3.5	u
Cc1nc(C)c(-c2csc(Nc3ncccc3C)n2)s1	4.1	-20.9%	-30.7%	3.9	u
COc1ccc(C)cc1NC(=O)C1CCN(C(=O)C2CC(=O)N(c3ccc(C)cc3)C2)CC1 (stereo unspecified)	-1.0	-8.1%	1.7%	-0.4	-5.1%
Cc1csc(/C(=N\O)c2csc(C)n2)n1	-10.4	4.47µM*	2.82µM*	-1.1	-0.5%
CCc1cc(=O)n2[nH]c(-c3ccccc3)c(-c3ccccc3)c2n1	-3.4	-20.9%	u	1.0	u
O=C(c1ccc(CS(=O)Cc2ccc(Cl)cc2)o1)N1CCN(c2cccc(Cl)c2)CC1 (stereo unspecified)	-13.6	-11.9%	38.7%	8.2	u
CN(Cc1ccccc1)Cc1nc2c(c(=O)n(C)c(=O)n2C)n1Cc1ccccc1Cl	-10.5	1.7%	-13.9%	0.7	14.6µM*
CCOc1ccc(C(c2c(NC(=O)c3ccccc3)sc(C)c2C)N2CCN(CCO)CC2)cc1 (stereo unspecified)	-3.7	u	34.0%	-1.4	-5.6%
CC(NC(=O)C1CCC1)c1ccccc1 (stereo unspecified)	1.0	-0.5%	-28.5%	-0.3	5.3%
CCOc1ccccc1N1CCN(C(=S)NCc2ccc(Cl)cc2)CC1	-2.2	-8.7%	19.1%	-18.7	u
O=C(Nc1ccc(S(=O)(=O)N2CCCC2)cc1)c1ccc([N+](=O)[O-])cc1	-3.5	4.3%	-15.4%	1.1	9.2µM*
COC(=O)CCCC1=CC2=C(c3ccccc3)C(=O)C(C)(OC(=O)C3CCCC3)C(=O)C2=CN1CCCOC(C)C (stereo unspecified)	x	x	x	-24.6	x
Cc1nonc1OCCNCc1c(C(=O)N(C)C)nc2ccc(Cl)cn12	-5.4	2.82µM*	3.16µM*	2.0	u
COC(=O)[C@@]1(Cc2ccccc2)[C@H]2c3cc(C(=O)N(C)C)n(CCN4CNCC4=O)c3C[C@H]2CN1C(=O)c1ccccc1	x	-7.5%	11.1%	-3.2	x
Cc1nc2cnc(N(C)C)nc2n(Cc2ccc(F)cc2)c1=O	x	-13.5%	-14.8%	0.1	x
C/C(CC(=O)NCc1ccccc1Cl)=N/NC(=O)c1ccccn1	-2.6	9.6%	0.9%	-2.1	u
Cc1c(N=Cc2c(O)n(Cc3ccco3)c(=O)c3ccccc23)c(=O)n(-c2ccccc2)n1C	-3.8	-0.2%	u	-6.0	23.1µM*
COC(=O)c1c(NC(=O)C(Cl)Cl)sc2c1C(C(=O)OC)CC2 (stereo unspecified)	7.1	7.94µM*	3.98µM*	4.0	u
Cc1ccc(NC(=O)CN(C)C(=O)C2CC(=O)N(Cc3ccccc3)C2)cc1 (stereo unspecified)	-6.6	-8.1%	14.9%	x	0.4%
CCn1cc(C2=NC(C)CO2)c2ccccc21 (stereo unspecified)	1.0	-27.9%	10µM*	0.2	u
Oc1ccc(-c2cnc(-c3ccc(O)cc3)nc2)cc1	3.0	u	2.51µM*	-1.1	u
CCCn1c(CN(C)Cc2ccccc2)nc2c1c(=O)n(C)c(=O)n2C	-21.5	u	u	0.1	11.6µM*
